# Source: PubChem (National Center for Advancing Translational Sciences (NCATS))
# HEK293 tox = cytotoxic in the GLP-1 receptor inverse agonist counter-screen; HEK293 cAMP-luciferase reporter cells, luminescence, 24 h; Potency, µM (titrated, usually from 38.3 µM), usual class: inhibitors; 410,000 tested, 0.13% active; AID 624418;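 also: loss of luciferase light is scored as toxicity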
#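 Step one: seed cells (200 cells/uL, DMEM with 10% Nu serum, 1% pen-strep). Step two: 12-hour incubation at 37 deg C. Step three: pin 23 nL compound, incubate 24 hr. Step four: add luciferase reagent, read luminescence 12 min later.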
# PTHR1 ag = agonists of human PTHR1 parathyroid hormone receptor. Q03431. HEK293 GP2 PTHR1 cells, GloSensor cAMP luminescence, 1 h. Potency, µM (highest dose often 115 µM), hits mostly activators. 410,000 tested, 0.075% active. AID 743266; also: nearly all actives have a fitted effect of over 55% in size
#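 HEK-293-derived GP2 cells expressing PTHR1 and a GloSensor cAMP reporter, 3,000/well, plated overnight, given luciferin plus IBMX (each 0.5 mM as added) for 1 h at 37 °C, then compound for 1 h at 37 °C. Luminescence was read after 15 min at room temperature.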
# GLP1R inv ag = GLP-1 receptor (human) inverse agonism; AID 624417; Potency, µM (top dose mostly 38.3 µM), most hits filed as inhibitors; 410,000 tested, 1.6% active; HEK293 GLP-1R CRE-luciferase, luminescence, 24 h; GLP-1R form is constitutively active; also: nearly all actives have a fitted effect of over 55% in size
# Target sequence (P43220 whole entry, looked up): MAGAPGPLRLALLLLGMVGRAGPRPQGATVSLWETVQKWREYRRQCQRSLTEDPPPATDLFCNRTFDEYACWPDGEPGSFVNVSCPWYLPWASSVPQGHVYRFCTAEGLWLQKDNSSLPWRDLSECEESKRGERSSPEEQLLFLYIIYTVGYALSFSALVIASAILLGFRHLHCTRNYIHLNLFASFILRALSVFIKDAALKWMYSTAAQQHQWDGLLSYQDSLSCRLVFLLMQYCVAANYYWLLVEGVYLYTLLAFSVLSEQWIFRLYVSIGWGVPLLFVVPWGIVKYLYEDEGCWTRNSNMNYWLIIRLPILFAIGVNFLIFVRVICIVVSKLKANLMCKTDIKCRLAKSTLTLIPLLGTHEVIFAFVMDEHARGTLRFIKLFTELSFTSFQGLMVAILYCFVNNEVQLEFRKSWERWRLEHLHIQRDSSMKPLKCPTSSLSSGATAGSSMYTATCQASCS
#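 HEK293 cells stably co-expressing a cAMP-responsive luciferase reporter and constitutively active GLP-1R were seeded, incubated 12 h, then exposed to compounds for 24 h at 37 C. Luminescence was read 12 min after detection reagent; inverse agonists lower signal.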
# GLP-1R agonist = activates the human GLP-1 receptor; P43220; HEK293 GLP-1R CRE-luciferase, luminescence, 4-6 h; cells express a hypersensitive GLP-1R form; Potency, µM (top dose mostly 45.6 µM), usual class: activators; 380,000 tested, 0.007% active
# Hits are given with their value; 0 = inactive; ? = inconclusive; - = no result given; [ ] = dose if it differs, or a comment. A selection: hits, their analogues and other compounds. The true share with any hit is near 1.7%. Calls follow the shape of the dose curve; as a rule, active = well fitted curve in the direction sought with a large enough effect; inconclusive = small, poorly fitted or top-dose-only effect, or another doubt; inactive = no such curve, though single readings can be large; an effect the other way counts as inactive or inconclusive.
SMILES,HEK293 tox,PTHR1 ag,GLP1R inv ag,GLP-1R agonist
COc1ccccc1OCC(=O)N/N=C1\CCCCc2ccccc21,0,0,10µM,0
CCn1c2ccccc2c2cc(/C=N/n3c(-c4cc(C)[nH]n4)n[nH]c3=S)ccc21,0,0,2.5µM,0
O=[N+]([O-])c1ccc(CSc2nnc(Cc3ccccc3)n2-c2ccc(F)cc2)cc1,0,0,10µM,0
COc1cc(NC(=O)c2ccccc2)c(OC)cc1NC(=O)CN1CCOCC1,0,0,0,0
O=C(Nc1ccc2nn(-c3ccc(F)cc3)nc2c1)c1cccc2c(Cl)cccc12,0,0,0,-
CCCOc1ccc(-c2cn3ccccc3n2)cc1,0,0,7.08µM,0
CC1CCCN(CCCNC(=O)c2ccc3c(c2)N(Cc2cccc(Cl)c2)C(=O)c2ccccc2S3(=O)=O)C1 (centres undefined),0,0,?,-
Cc1nc2nc(C)n(CCN3CCOCC3)c(=O)c2c(-c2cccc([N+](=O)[O-])c2)c1C(=O)CCCCCCCCCCN1CCC(c2ccccc2)(c2ccccc2)CC1,?,0,2.8µM,0
CCC(C)n1c(SCc2ccc(C(C)(C)C)cc2)nc2ccsc2c1=O (centres undefined),0,0,0,-
COc1cc(/C=C/c2ccc3cccc(O)c3n2)cc(OC)c1OC,?,0,?,0
CCCCn1cnc2c(SCc3ccccc3Cl)nc(N)nc21,0,0,10µM,0
C=CCNCC(=O)N1N=C(c2ccc3ccccc3c2)CC1c1ccc(OC)cc1 (centres undefined),?,0,13µM,0
O=C(NNc1cc(Cl)ccc1Cl)C1CCC1,0,0,3.16µM,0
CC(=O)C[C@H]1[C@H](O[C@H]2[C@H](OC(C)C(=O)N[C@@H](C)C(=O)N[C@H](CCC(=O)N[C@@H](CCCCN)C(=O)N[C@H](C)C(=O)O)C(N)=O)[C@@H](NC(=O)O)C(O)O[C@@H]2CO)O[C@H](CO)[C@@H](O)[C@@H]1O (some centres undefined),-,-,-,0
CCn1c(=N)n(CC(=O)c2ccc(Cl)c(Cl)c2)c2ccccc21,0,0,?,0
O=C(N/N=C/c1ccccc1)c1ccc(OCc2ccccc2)cc1,0,0,0,0
O=C(CN1C(=O)NC2(CCOc3ccccc32)C1=O)Nc1cccc(Cl)c1 (centres undefined),0,0,10µM,0
CC1CCN(S(=O)(=O)N2CCC(C(=O)NCc3ccccc3Cl)CC2)CC1,0,0,0,-
CC(C)(Oc1ccc(Cl)cc1)C(=O)NC1CCN(Cc2ccccc2)CC1,0,0,8.9µM,0
O=C(CSC1=Nc2ccccc2N=C(c2ccc(F)cc2)C1)NCc1ccc(Cl)cc1,0,0,0,0
COc1ccc(OC)c(NC(=O)NCc2ccc(F)cc2)c1,0,0,0,0
COc1ccc(CNC(=O)/C=C/c2ccccc2[N+](=O)[O-])cc1,0,0,0,0
CCCNC(=S)N1CCN(C(c2ccccc2)c2ccccc2)CC1,0,0,?,0
COc1ccc(N2CCN(C(=O)c3cc(-c4ccc(F)cc4)[nH]c3C)CC2)cc1,0,0,10µM,0
O=C(/C=C/c1ccc2c(c1)OCO2)NCCSCc1c(Cl)cccc1Cl,0,0,10µM,0
SMILES,HEK293 tox,PTHR1 ag,GLP1R inv ag,GLP-1R agonist
Cc1cc2c(cc3c(SCc4ccccc4Cl)nnc(C)n32)o1,0,0,0,-
COc1ccc2cc(-c3nc4ccc(C(=O)O)cc4[nH]3)c(=O)oc2c1,0,0,0,-
CC1=C(C(=O)NCCc2ccc(Cl)cc2)C2(CCCCC2)OC1=O,0,0,0,-
CCOC(=O)c1c(C)oc2nc(C)nc(NCCCN3CCN(c4cccc(C)c4)C(C)C3)c12 (centres undefined),0,?,0,-
Cc1ccc(NC(=O)C2(C)CCN2C(=O)c2ccccc2CCc2ccccc2)cc1C (centres undefined),0,0,2.82µM,0
CC(CSC(=O)c1ccccc1)C(=O)N1CC(Sc2ccccc2)CC1C(=O)O (centres undefined),-,-,-,0
OC(CNCCc1ccccc1)COc1ccc(OCC(O)CNCCc2ccccc2)cc1 (centres undefined),?,0,?,0
O=S(=O)(c1ccc(Cl)cc1)c1nc(-c2cccs2)oc1SCc1ccccc1F,0,0,10µM,-
COc1cc(NC(=O)c2ccccc2)c(OC)cc1NC(=O)CN1CCCCC1,0,0,5.01µM,?
CCc1cccc(CC)c1NC(=S)NCCc1c(C)[nH]c2ccccc12,?,0,10µM,0
CCOc1ccc(NC(=O)/C=C\C(=O)N(c2ccc(C(C)C)cc2)C(C(=O)NCc2ccco2)c2ccc(F)cc2)cc1 (centres undefined),0,0,?,-
CN(C)C(=O)N1CCN(S(=O)(=O)c2ccc3ccccc3c2)CC1,0,0,0,0
COc1ccc(-c2c(C)nc3c(-c4ccccn4)cnn3c2N)cc1,10µM,0,?,0
CCN(CC)c1ccc(/C=N/Nc2nc(C)cc(C)n2)cc1,?,0,11µM,0
COCCNC(=O)c1ccc(-n2c(-c3ccccc3)cc3c2CCCCC3)cc1,0,0,0,-
O=C1CC(c2nc3ccccc3n2CCCOc2ccccc2)CN1c1ccc(F)cc1 (centres undefined),0,0,?,-
Cc1ccc(C2C=C(c3ccc(Cl)cc3)Nc3nc(NC(=O)c4ccco4)nn32)cc1 (centres undefined),0,0,?,-
COc1ccc(NS(=O)(=O)c2cccc(C(=O)NCC3(N4CCCCC4)CCCCC3)c2)cc1,0,0,0,0
Cc1ccc(S(=O)(=O)N2CCN(C(=O)c3c(C)nn(-c4ccccc4)c3Cl)CC2)cc1,0,0,0,0
CC(=O)N(CCC(Cc1ccccc1)c1ccc2c(c1)OCO2)Cc1ccc(Cl)cc1 (centres undefined),?,0,11µM,0
O=C(c1ccc(OC2CCN(Cc3ccc(C(F)(F)F)cc3)CC2)cc1)N1CCCCC1,0,0,?,0
CCN(CC)S(=O)(=O)c1ccc(N/N=C/c2ccc(O)cc2)nc1,0,0,0,0
CCc1cc2c(COC(=O)c3cccc(NS(C)(=O)=O)c3)cc(=O)oc2cc1O,0,0,3.98µM,0
CCN(C(=O)CSc1nc2ccccc2nc1Cc1cccc(OC)c1)c1cccc(C)c1,0,0,11µM,-
Cc1cccc(-c2nc3scc(CCNS(=O)(=O)c4ccc(F)cc4C)n3n2)c1,0,0,0,-
CCOC(=O)C(=CNc1cc(Cl)c(-c2ccco2)c(Cl)c1)C(=O)OCC,0,0,10µM,0
Cc1ccc(CCNC(=O)CN2C(=O)COc3ccc(S(=O)(=O)N4CCCCCC4)cc32)cc1,0,0,?,-
CCN(CC)C(=S)SCC(=O)NC12CC3CC(CC(C3)C1)C2,0,0,2.8µM,0
CCOC(=O)c1cc(-c2ccccc2)n(CC(=O)Nc2ccccc2OCC)c1C,0,0,0,-
CCC(C(=O)Nc1ccccc1-c1ccccc1)c1ccccc1 (centres undefined),0,0,7.9µM,0
